# High-throughput results: PubChem, National Center for Advancing Translational Sciences (NCATS)
# D3 antag: D3 dopamine receptor (human) antagonism | D3R cells, DiscoveRx beta-arrestin luminescence, antagonist mode; hits give low values | 360,000 tested, 2.5% active | AID 652054 | max response, negative = inhibition, %; in the data active = max response below about -50%; inconclusive = no clear call, values can overlap the other calls; also: % is scaled to controls: 0 for no effect and ±100 for the full control effect
#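 Cells plated overnight at 1500 cells/well, then exposed to library compounds with dopamine controls for 90 minutes at 37 degrees C. DiscoveRx reagent added for 30–60 minutes at room temperature; luminescence read, quantitative HTS format.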
# GLP1R inv ag: acts as inverse agonist at human GLP-1 receptor. 410,000 tested, 1.6% active. Potency, µM (series often up to 38.3 µM), for inactives: at the top dose activity change, negative = inhibition, actives largely listed as inhibitors. HEK293 GLP-1R CRE-luciferase, luminescence, 24 h; GLP-1R form is constitutively active. P43220; also: potency is read from the fitted curve at half-maximal effect; % is scaled to controls: 0 for no effect and ±100 for the full control effect; nearly all actives have a fitted effect of over 55% in size
# Target sequence (P43220 whole entry, looked up): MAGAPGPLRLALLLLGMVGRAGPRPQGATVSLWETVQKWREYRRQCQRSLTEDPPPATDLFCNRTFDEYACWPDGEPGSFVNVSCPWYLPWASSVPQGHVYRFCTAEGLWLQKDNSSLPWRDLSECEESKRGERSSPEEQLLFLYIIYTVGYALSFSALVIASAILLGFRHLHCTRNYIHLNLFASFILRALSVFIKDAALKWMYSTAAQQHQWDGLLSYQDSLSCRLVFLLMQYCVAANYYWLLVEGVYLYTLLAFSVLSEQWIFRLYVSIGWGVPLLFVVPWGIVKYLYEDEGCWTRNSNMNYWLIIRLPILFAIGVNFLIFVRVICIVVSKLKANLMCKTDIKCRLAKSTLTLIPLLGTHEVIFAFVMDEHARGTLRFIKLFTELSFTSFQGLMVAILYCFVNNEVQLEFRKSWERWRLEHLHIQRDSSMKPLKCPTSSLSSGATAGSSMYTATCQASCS
#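 Constitutively active GLP-1R drives a cAMP-responsive luciferase in stably transfected HEK293 cells; test compounds are added after overnight (12 h) attachment and left 24 hr, and signal loss in luminescence marks inhibition.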
# GLP1R ag: activates the human GLP-1 receptor; AID 624172; HEK293 GLP-1R CRE-luciferase, luminescence, 4-6 h; cells express a hypersensitive GLP-1R form; 380,000 tested, 0.007% active; P43220; Potency, µM (highest dose often 45.6 µM), for inactives: top-dose activation, most hits filed as activators; also: potency is read from the fitted curve at half-maximal effect; % of control where 0% means no effect
# D3 ag: agonists of human D3 dopamine receptor. P35462. D3R DiscoveRx beta-arrestin cells, luminescence, 90 min. max activation, %. 410,000 tested, 0.58% active; in the data active = max activation above about 30%; also: 0% is about no effect
#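 Cells at 1500/well, incubated overnight, then treated with pinned compounds (dopamine as control) for 90 min at 37 degrees C. DiscoveRx reagent added for 30 - 60 minutes at room temperature; luminescence read.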
# * hit, by the source's call; ? = inconclusive; . = no result shown. The list is not random: actives were taken first. Their share in the collection is about 4.3%. Unless noted, calls follow the shape of the dose curve; as a rule, active = well fitted curve in the direction sought with a large enough effect; inconclusive = small, poorly fitted or top-dose-only effect, or another doubt; inactive = no such curve, though single readings can be large; an effect the other way counts as inactive or inconclusive.
SMILES,D3 antag,GLP1R inv ag,GLP1R ag,D3 ag
CCCCN1CC(O)C(O)C(O)C1CO (stereo not given),.,.,-1%,.
CC1(C)Cc2cccc(OCC(=O)N3CCN(c4ccccc4F)CC3)c2O1,6,?,12%,0
CCCOc1ccc(C(=O)Nc2ccc3oc(-c4ccc5ccccc5c4)nc3c2)cc1,.,6%,.,6
CC(=O)N(C)c1ccc(N=Nc2c(C)[nH]n(C(N)=S)c2=O)cc1,-20,-23%,-1%,-3
Cc1ccc(C(=O)O)cc1S(=O)(=O)N1CCOCC1,-72*,0%,-12%,11
Cc1ccccc1OCc1nc2ccccc2n1Cc1ccccc1Cl,.,3.5µM*,.,-19
CCOc1ccc(NS(=O)(=O)c2cc(NC(=O)CCC(=O)c3cccs3)ccc2Cl)cc1,-7,10µM*,11%,-10
CCc1noc(C)c1C(=O)N1CCCC(C(=O)c2cc(F)ccc2OC)C1 (stereo not given),-11,-3%,5%,11
Fc1ccc(CN2CCSCC2)cc1Br,-61*,-26%,2%,-35
CC(C)C[C@@]12C(=O)N(c3cccc(Br)c3)C(=O)N1[C@H](c1ccc(F)cc1)[C@@H]1C(=O)N(C3CCCCC3)C(=O)[C@@H]12,50,?,-2%,51*
COCCCNC(=O)Cn1ccc(N)nc1=O,14,37%,-6%,38*
Cc1ccc(C(C(=O)NC2CCCC2)N(C(=O)Cc2cccs2)c2ccc3c(c2)OCCO3)cc1 (stereo not given),-22,10µM*,-1%,-6
COc1cc(-c2cc(C(=O)NCc3ccco3)c3ccccc3n2)cc(OC)c1OC,13,?,5%,-18
Cc1[nH][nH]c(=O)c1C(c1ccc(O)c([N+](=O)[O-])c1)c1c(C)[nH][nH]c1=O,-5,-1%,-14%,-4
Cc1ccc(S(=O)(=O)/N=C2/NC(=O)/C(=C\c3cc(Br)cc(Br)c3O)S2)cc1,-53*,-5%,-2%,-6
Cn1c(Cc2cccs2)nnc1SCC(=O)N1CCCc2ccccc21,0,-9%,-5%,2
C[C@@H]1CN([C@@H](C)CO)C(=O)c2cccc(NC(=O)Nc3ccc(F)cc3)c2O[C@@H]1CN(C)Cc1ccc(Oc2ccccc2)cc1,-71*,?,1%,-14
Cc1cccc(NC(=O)C2C(c3ccccc3)C2(Cl)Cl)c1 (stereo not given),?,?,20%,-6
CN1CCN(c2ccc(CNC(=O)c3ccc(-c4ccc(F)c(F)c4)c4ccoc34)cc2)CC1,-66*,-16%,4%,-13
O=[N+]([O-])c1c(Nc2ccccc2O)cc(Cl)c2nonc12,-140*,?,-4%,-33
Cc1ccccc1C(=O)Nc1sc2c(c1C(=O)NCc1ccco1)CCC(C(C)(C)C)C2 (stereo not given),.,3%,.,-1
O=C1C2CCCCN2C(=O)N1CCCCN1CCN(c2cccc(Cl)c2)CC1 (stereo not given),-60*,-37%,-6%,1
CCOC(=O)C1=C(C)c2ccccc2N(C(=O)OC)C1(C)C(=O)OCC (stereo not given),18,10%,23%,9
COc1cc(CNC2CCCC2)cc(Cl)c1OCc1ccc(F)cc1,59,4.5µM*,-3%,3
CCOc1cc2c(cc1OCC)C(CC(=O)O)N(C(=O)Nc1ccc(Br)c(C)c1)CC2 (stereo not given),.,6%,.,-5
SMILES,D3 antag,GLP1R inv ag,GLP1R ag,D3 ag
CC(C)(C)OC(=O)N1CCC2(CC1)Oc1ccc(F)cc1C(=O)C21CC(c2ccccc2)=NO1 (stereo not given),16,11µM*,7%,-13
C=CCn1c(C)cc(C(=O)Cn2ncc(Cl)c(Cl)c2=O)c1C,-88*,-1%,-16%,-14
Cc1cccc(NC(=S)N2CCN(Cc3ccccc3)CC2)c1C,-7,?,-10%,-3
COc1cccc(C(=O)Nc2cccc(C(=O)NC3=NN(c4c(Cl)cc(Cl)cc4Cl)C(=O)C3)c2)c1,?,-8%,-14%,-6
O=C(Cn1[nH]c(=O)c2ccccc2c1=O)NC1CCN(Cc2ccccc2)CC1,-72*,-21%,-13%,-8
COc1ccc(CCNc2ccncn2)cc1,28,3%,-1%,17
CCC(C(=O)NCc1ccccc1OC)n1nc(C)n2c(cc3sccc32)c1=O (stereo not given),.,-29%,.,6
COc1ccc(Cl)cc1CN1CCN(c2nc(C)cc(C)c2C#N)CC1,-11,?,2%,-28
Cc1ccnc(NC(=O)c2ccc(C(=O)c3ccccc3)cc2)c1,-55*,?,-36%,-8
